# Rows were chosen to be rich in hits. Some 14% of all compounds tested hit in one or more screens of this group.
# HCV inhibitor = HCV inhibition; Huh7.5.1 HCVcc-Cre infection, luciferase reporter, 44 h; Potency, µM (doses to about 41.8 µM), usual class: inhibitors; actives 3.4% (n = 340,000); AID 651820
#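 Antiviral activity was scored by luciferase reporter output from cells infected with HCVcc-Cre (~0.5 moi) in presence of compound, 44 h infection period, cells seeded 1,000/well 4 h prior.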
# Pf growth 96h = P. falciparum growth inhibition at 96 hour, primary screen for plastid delayed-death inhibitors | P. falciparum luciferase reporter growth, 96 h | Potency, µM (series often up to 28.7 µM), hits mostly inhibitors | AID 504834 | actives 6.9% (n = 320,000)
#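 Two parasite generations (96 h, 37 C, 5% CO2) of compound exposure in infected erythrocytes (0.05% parasitemia, 2% hematocrit). Luciferase-reporter P. falciparum; decreased luminescence indicates inhibited growth, aimed at apicoplast-acting delayed death.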
# HCMV antiviral = inhibitors of human cytomegalovirus | HFF cells, HCMV-luciferase reporter, 72 h; hits give low values | activity change, negative = inhibition, % at 57.5 µM | actives 4.5% (n = 410,000) | AID 1259415; in the data active means activity change below about -60%; inconclusive means no clear call, values can overlap the other calls; inactive means above about -39%
#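 Compounds were evaluated in HFFs infected with an HCMV luciferase reporter virus (MOI 1 PFU/cell). Luciferase in lysates collected 72 h post infection served as the replication measure.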
# Pf growth 48h = P. falciparum growth inhibition at 48 hours (one generation) | P. falciparum luciferase growth in erythrocytes, 48 h | Potency, µM (series often up to 28.7 µM), usual class: inhibitors | actives 5.9% (n = 310,000) | AID 504832
#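 Compounds are pin-transferred into medium, infected erythrocytes (2% hematocrit, 0.1% parasitemia final) are added, and plates sit one parasite generation at 37 C in 5% CO2. Detection reagent is then added and luminescence measured.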
# Marburg entry inh = blocks Marburg virus binding to or entry into cells; Marburg virus pseudotyped entry inhibition, cell reporter; Potency, µM (doses to about 37.8 µM), most hits filed as inhibitors; actives 1.8% (n = 300,000); AID 540276; calls by dose curve; tested in HEK293 cells
# Lassa entry inh = inhibitors of Lassa virus binding or cell entry. Potency, µM (top dose mostly 37.9 µM), hits mostly inhibitors. actives 1.2% (n = 300,000). Lassa virus pseudotype entry inhibition, cell reporter; calls by dose curve; tested in HEK293 cells; further: nearly all actives have a fitted effect of over 50% in size
# Hits are given with their value; – = inactive; ? = inconclusive; · = no result given; [ ] = remark or other dose. Unless noted, the call rests on the fitted dose curve; in most records, active means well fitted inhibition curve with a large enough effect; inconclusive means small, poorly fitted or top-dose-only effect, or another doubt; inactive means no such curve, though single readings can be large or run the other way.
SMILES,HCV inhibitor,Pf growth 96h,HCMV antiviral,Pf growth 48h,Marburg entry inh,Lassa entry inh
OCC1(CCCc2ccccc2)CCN(Cc2cnc(N3CCOCC3)s2)CC1,?,9.3µM,–,–,?,11µM
Cc1ccccc1N/N=C/c1c(C)nc2ccccn12,?,?,–,9.3µM,·,·
Cc1ccc(S(=O)(=O)N(Cc2cc3cc4c(cc3[nH]c2=O)OCCO4)CC2CCCO2)cc1 (stereo not drawn),–,–,–,–,?,–
CCSc1nnc(-c2cccnc2)n1-c1ccc(C)c(Cl)c1,–,4.7µM,–,·,–,–
CCSc1ncc(Cl)c(C(=O)N(Cc2ccc(N(C)C)cc2)C2CCS(=O)(=O)C2)n1 (stereo not drawn),–,–,–,10µM,–,–
Cc1cc(Nc2cccc(Cl)c2)nc(N2CCOCC2)n1,?,–,–,–,?,–
O=C(/C=C/c1ccco1)NCC1(c2ccccc2)CCCC1,–,–,–,?,–,–
COCCCNC(=O)Cn1c(=O)nc(-c2ccccc2)c2ccccc21,·,·,–,·,·,–
O=C(NNC(=O)c1ccncc1)Nc1ccc(Cl)cc1,–,·,–,·,?,–
Cc1ccccc1NC(=O)c1cc(C(=O)c2cc(Cl)ccc2O)cn(-c2ccccc2C)c1=O,13µM,0.74µM,-65,0.47µM,?,?
CC(=O)NC(c1ccccc1)c1cc([N+](=O)[O-])c2cccnc2c1O (stereo not drawn),?,–,–,?,?,?
CS(=O)(=O)N1Cc2ccccc2CC1C(=O)Nc1ccccc1C(N)=O (stereo not drawn),–,–,–,–,–,?
CCOc1ccccc1Nc1nc(-c2sc(NC(=O)c3cccc(Cl)c3)nc2C)cs1,–,4.7µM,–,6.6µM,–,·
O=[N+]([O-])c1ccc(C[n+]2ccccc2)cc1,–,?,–,?,·,·
Cc1cccc(C)c1N=CN1c2ccccc2-n2cccc2C1CCc1ccccc1 (stereo not drawn),·,·,–,·,·,·
Cc1ccc(S(=O)(=O)c2cc3c(=O)n4ccccc4nc3n(Cc3ccco3)c2=N)cc1C,?,11.7µM,–,?,–,–
O=C(CCCc1ccccc1)c1ccccc1,–,–,–,–,?,·
Cc1cc(S(=O)(=O)n2ccnc2C(C)C)cc([N+](=O)[O-])c1C,·,·,–,·,–,?
CCOc1ccccc1NC(=O)C(C)Sc1cc(-c2ccccc2)nc(C)n1 (stereo not drawn),·,·,–,·,–,–
Cc1ccc(C)c(NC(=O)N2CC=C(c3c[nH]c4ccccc34)CC2)c1,·,·,–,·,·,–
Cc1ccc(NCCc2ccc(C)nc2)cc1,–,–,–,·,–,–
COc1ccc(Cl)cc1NC(=O)C1Cc2ccccc2CN1S(C)(=O)=O (stereo not drawn),–,–,–,–,–,–
Cc1cc(C(C)(C)C)cc(C)c1S(=O)(=O)N1CC(=O)Nc2ccccc21,?,?,?,?,–,11.2µM
Oc1cccc[c]1[Hg][Cl],·,1.1µM,·,1.1µM,·,·
COc1ccc(/C=C2\SC(=S)N(CCCC(=O)N3CCN(C)CC3)C2=O)cc1OC,–,·,–,·,–,–
SMILES,HCV inhibitor,Pf growth 96h,HCMV antiviral,Pf growth 48h,Marburg entry inh,Lassa entry inh
CCCc1nn2c(=O)cc(COC(=O)c3ccc(NC(=O)CCc4ccccc4)cc3)nc2s1,·,·,–,·,·,–
Cc1ccc2[nH]cc(CCNC(=O)Nc3ccccc3)c2c1,–,?,–,·,–,?
Cc1ccc(-c2noc(CCC(=O)Nc3ccccc3C)n2)cc1,?,–,–,–,–,–
CCOc1ccc(NC(=O)CN2C(=O)C(c3ccccc3)=NC23CCCCCC3)cc1,·,·,–,·,?,–
CN(C)CCN(CC1CCCN(Cc2ccccc2F)C1)C(=O)c1ccc(Cl)cc1 (stereo not drawn),?,13µM,–,?,8.9µM,?
COc1cccc(-c2cc3nc(-c4ccccc4)cc(N4CCC5(CC4)OCCO5)n3n2)c1,?,–,–,13µM,?,?
COc1cccc(-c2cc3nc(-c4ccccc4)cc(N4CCN(C(=O)c5ccoc5)CC4)n3n2)c1,·,·,-104,·,·,·
CCO[C@@H]1OC(C(=O)N2CCCCCCC2)=C[C@H](c2ccc3c(c2)OCO3)[C@H]1CCCO,–[8.37 µM],?,–,?,·,·
Cc1ccc2nc3ccc(N4CCCC4)nn3c(=O)c2c1,–,4.65µM,–,–,–,?
Cc1ccc(-c2nc3ccccc3[nH]2)cc1NC(=O)COc1ccccc1[N+](=O)[O-],·,·,-88,·,–,?
COc1cnc(-c2ccccn2)nc1Sc1cccc(Cl)c1,7.08µM,1.47µM,-64.4,?,?,?
O/N=C(/CN(O)/C=C1/C=CC=N1)c1cccs1,–,15µM,–,–,–,–
Cc1cccc(N(CC(O)Cn2c3ccccc3c3ccccc32)S(=O)(=O)c2ccc(F)cc2)c1 (stereo not drawn),·,·,-107,·,?,?
Cc1ccc(N2CCN(C(=O)c3cnc(N4CCCCC4)c4ccccc34)CC2)c(C)c1,·,·,–,·,·,?
CCN(CC)c1ccc(NC(=O)CSc2nc(-c3cccs3)cc(C(F)(F)F)n2)cc1,·,·,–,·,–,–
COc1cc(C(=O)CC2(O)C(=O)N(Cc3ccccc3Cl)c3ccccc32)cc(OC)c1OC (stereo not drawn),·,·,-71,·,–,?
COc1ccc2c(CC(=O)NC(Cc3ccc(Cl)cc3)C(=O)O)cc(=O)oc2c1C (stereo not drawn),–,?,–,?,·,·
CC(C)(C)c1ccc(NC(=O)N2CCCN(c3c(Cl)cncc3Cl)CC2)cc1,–,?,–,10.4µM,?,?
O=c1cc(-c2ccc(OCc3ccccc3)cc2)oc2cc(OCc3ccccc3)cc(OCc3ccccc3)c12,?,·,–,·,·,·
Cc1ccc(-c2noc(CCC(=O)Nc3cc(C)ccn3)n2)cc1,–,?,-71,–,–,–
CCOC(=O)c1c(NC(C)=O)sc2c1CCCNC2=O,–,–,–,?,?,–
Cc1ccccc1-c1ncc(CN2CCC(CO)(CCCc3ccccc3)CC2)cn1,?,?,-64,?,·,·
O=C(N/N=C1/CN2CCC1CC2)c1cc2ccccc2cc1O,–,–,–,13µM,?,–
CC(=O)Oc1ccc2c(=O)c(/C=N/c3cc(=O)[nH]c(=S)[nH]3)coc2c1,–,?,–,–,·,·
COc1ccc(-c2noc(N3CCC(C(=O)Nc4ccccc4Cl)CC3)n2)cc1,–,–,–,–,·,·
CCC(CO)Oc1cc(NCc2ccccc2F)c2ncn(C(C)C)c2c1 (stereo not drawn),?,4.7µM,–,5.2µM,·,·
CCOc1ccccc1NC(=O)CN1C(=O)COc2ccccc21,–,12µM,–,–,·,·
Cc1cccc(C(=O)Nc2ccc(C(=O)OCc3cc(=O)n4c(C)csc4n3)cc2)c1,·,·,–,·,·,–
CO[C@H]1CN(C)C(=O)c2cc(NC(=O)c3ccccc3)ccc2OC[C@H](C)NC[C@@H]1C,·,·,–,·,·,·
CCOc1ccc(C(=O)NC(=S)NCc2cccnc2)cc1,–,10µM,–,–,?,–
